Laboratory results from PubChem BioAssay.
Activity calls are given as the source filed them.

Legend:
[1] = binders of probe aFSTL3 on microarray, primary screen, stem cell growth factor project, biochemical, small-molecule microarray, fluorescence 635/667 (AID 1064); conditions: higher = more signal;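 further: measures binding of the biotinylated anti-FSTL3 antibody to printed compounds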
[2] = binders from COS7 lysate, DM2A8 probe, primary screen, torsin A project, cell lysate, small-molecule microarray, fluorescence 635/667 (AID 1065); conditions: higher = more signal, COS7 lysate expressing mutant human TOR1A
[3] = binders of probe aFGF2 on microarray, primary screen, stem cell growth factor project, biochemical, small-molecule microarray, fluorescence 635/667 (AID 1067); conditions: higher = more signal;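 further: measures binding of biotinylated aFGF2 protein to printed compounds on slides; z-score merges feature fluorescence and signal-to-noise across triplicate slides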
[4] = binders of probe aFGF10 on microarray, primary screen, stem cell growth factor project, biochemical, small-molecule microarray, fluorescence 635/667 (AID 1071); conditions: higher = more signal;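 further: score merges 667 nm spot intensity and signal to noise from triplicate slides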
[5] = target: Neurogenic locus notch homolog protein 2 (Homo sapiens) (UniProt Q04721); assay: Notch2 binders on small-molecule microarrays, primary screen, biochemical, small-molecule microarray, 635 nm fluorescence, stem cell growth factors (AID 1073); conditions: Notch2 binding, higher = more signal
[6] = target: Pro-neuregulin-1, membrane-bound isoform (Homo sapiens) (UniProt Q02297); assay: NRG1 binders on small-molecule microarrays, primary screen, psychiatric disease protein project, biochemical, small-molecule microarray, fluorescence 635/667 (AID 1075); conditions: NRG1 binding, 635 nm fluorescence, higher = more signal;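 further: score combines 667 nm spot fluorescence with signal to noise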
[7] = tested on: Neuregulin-1 EGF-like domain; assay: binders of neuregulin-1 EGF-like domain, primary screen, biochemical, small-molecule microarray, 635 nm fluorescence (AID 1081); conditions: small-molecule microarray binding, higher = more signal;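 further: binding of the protein to compounds printed on small-molecule microarray slides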
[8] = FRG1 promoter luciferase signal modulators, primary screen, FRG1 inhibition for FSHD, cell-based, C2C12 myotubes, firefly/Renilla luciferase, luminescence (AID 1084); conditions: higher = more signal, called active from +8 up or from −8 down
[9] = binders of probe aFST on microarray, primary screen, stem cell growth factor project, biochemical, small-molecule microarray, fluorescence 635/667 (AID 1086); conditions: higher = more signal;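 further: score merges 667 nm fluorescence with signal-to-noise of each printed compound spot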
[10] = binders of probe aHhip on microarray, primary screen, stem cell growth factor project, biochemical, small-molecule microarray, fluorescence 635/667 (AID 1087); conditions: higher = more signal;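 further: score merges spot fluorescence at 667nm with spot signal to noise ratio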
[11] = tested on: PRMT1 (protein arginine N-methyltransferase 1); assay: PRMT1 binders on small-molecule microarrays, primary screen, biochemical, small-molecule microarray, 635 nm fluorescence (AID 1088); conditions: small-molecule microarray binding, higher = more signal;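 further: binding of Prmt1 protein to compounds spotted on small-molecule microarray slides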
[12] = yeast growth modulation, basal conditions, primary screen, YJM789 clinical isolate, OD600, 24 h (AID 1089);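 further: growth of clinical yeast isolate S. cerevisiae YJM 789 seeded 1000 cells per well; test concentration not given here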; conditions: S. cerevisiae YJM789 growth, higher = more signal, called active from +8 up or from −8 down
[13] = fission yeast growth modulation, primary screen, strain 972, OD600, 24 h, no modulator (AID 1090);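 further: basal condition with compound alone and no growth modifier present; test concentration not given here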; conditions: S. pombe 972 growth, higher = more signal, called active from +8 up or from −8 down
[14] = S. cerevisiae growth modulation with rapamycin, primary screen, strain BY4716, OD600, 96 h (AID 1091); conditions: higher = more signal, called active from +8 up or from −8 down; further: test concentration not given here
[15] = target: Torsin-1A-interacting protein 2 (Homo sapiens) (UniProt Q8NFQ8); assay: LULL1 binders on small-molecule microarray, primary screen, cell lysate, human LULL1 lysate, 635/667 nm fluorescence (AID 1092); conditions: hLULL1 lysate binding, 635 nm fluorescence, higher = more signal;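 further: probe is lysate of COS7 cells overexpressing human LULL1; score merges per-feature 667 nm fluorescence with signal-to-noise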
[16] = E. coli growth modulation, two-sided OD650, primary screen, E. coli filamentation project, strain DRC41, 24 h (AID 1093); conditions: OD650, 24 h, higher = more signal, called active from +8 up or from −8 down;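 further: MC1000 strain lacking acrAB efflux and sulA so SOS filamentation is blocked; test concentration not given here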
[17] = small-molecule microarray binders of probe aLefty2, primary screen, biochemical, biotinylated probe, 635/667 nm fluorescence (AID 1094); conditions: higher = more signal;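 further: score merges spot fluorescence near 667 nm with spot signal-to-noise ratio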
[18] = tested on: Noggin (protein binding on small-molecule microarray); assay: Noggin binders on small-molecule microarray, primary screen, biochemical, 635/667 nm fluorescence (AID 1095); conditions: 635 nm fluorescence, higher = more signal;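 further: score merges 667 nm feature fluorescence with signal to noise over triplicate slides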
[19] = target: Neurogenic locus notch homolog protein 3 (Homo sapiens) (UniProt Q9UM47); assay: NOTCH3 binders on small-molecule microarray, primary screen, biochemical, 635/667 nm fluorescence (AID 1096); conditions: NOTCH3 binding, 635 nm fluorescence, higher = more signal
[20] = small-molecule microarray binders of probe aEGFR, primary screen, biochemical, biotinylated probe, 635/667 nm fluorescence (AID 1097); conditions: higher = more signal;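 further: probe is a biotinylated anti-EGFR antibody binding compounds printed on slides; score combines fluorescence near 667 nm and signal to noise of each spot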

Sequence of Torsin-1A-interacting protein 2 (Homo sapiens) (Q8NFQ8 whole entry, looked up): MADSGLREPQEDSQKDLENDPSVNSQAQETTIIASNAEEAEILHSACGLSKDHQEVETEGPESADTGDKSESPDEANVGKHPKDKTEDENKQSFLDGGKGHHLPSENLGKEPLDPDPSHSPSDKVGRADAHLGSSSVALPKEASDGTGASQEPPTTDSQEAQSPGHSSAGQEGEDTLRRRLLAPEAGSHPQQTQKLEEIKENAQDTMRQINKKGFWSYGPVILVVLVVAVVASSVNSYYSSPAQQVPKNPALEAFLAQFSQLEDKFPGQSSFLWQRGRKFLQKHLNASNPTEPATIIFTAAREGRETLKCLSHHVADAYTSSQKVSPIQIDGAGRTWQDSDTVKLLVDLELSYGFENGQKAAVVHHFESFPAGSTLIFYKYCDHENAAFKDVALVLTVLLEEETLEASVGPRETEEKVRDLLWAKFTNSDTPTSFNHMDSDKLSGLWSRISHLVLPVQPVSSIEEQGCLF
Sequence of Neurogenic locus notch homolog protein 3 (Homo sapiens) (Q9UM47 whole entry, looked up): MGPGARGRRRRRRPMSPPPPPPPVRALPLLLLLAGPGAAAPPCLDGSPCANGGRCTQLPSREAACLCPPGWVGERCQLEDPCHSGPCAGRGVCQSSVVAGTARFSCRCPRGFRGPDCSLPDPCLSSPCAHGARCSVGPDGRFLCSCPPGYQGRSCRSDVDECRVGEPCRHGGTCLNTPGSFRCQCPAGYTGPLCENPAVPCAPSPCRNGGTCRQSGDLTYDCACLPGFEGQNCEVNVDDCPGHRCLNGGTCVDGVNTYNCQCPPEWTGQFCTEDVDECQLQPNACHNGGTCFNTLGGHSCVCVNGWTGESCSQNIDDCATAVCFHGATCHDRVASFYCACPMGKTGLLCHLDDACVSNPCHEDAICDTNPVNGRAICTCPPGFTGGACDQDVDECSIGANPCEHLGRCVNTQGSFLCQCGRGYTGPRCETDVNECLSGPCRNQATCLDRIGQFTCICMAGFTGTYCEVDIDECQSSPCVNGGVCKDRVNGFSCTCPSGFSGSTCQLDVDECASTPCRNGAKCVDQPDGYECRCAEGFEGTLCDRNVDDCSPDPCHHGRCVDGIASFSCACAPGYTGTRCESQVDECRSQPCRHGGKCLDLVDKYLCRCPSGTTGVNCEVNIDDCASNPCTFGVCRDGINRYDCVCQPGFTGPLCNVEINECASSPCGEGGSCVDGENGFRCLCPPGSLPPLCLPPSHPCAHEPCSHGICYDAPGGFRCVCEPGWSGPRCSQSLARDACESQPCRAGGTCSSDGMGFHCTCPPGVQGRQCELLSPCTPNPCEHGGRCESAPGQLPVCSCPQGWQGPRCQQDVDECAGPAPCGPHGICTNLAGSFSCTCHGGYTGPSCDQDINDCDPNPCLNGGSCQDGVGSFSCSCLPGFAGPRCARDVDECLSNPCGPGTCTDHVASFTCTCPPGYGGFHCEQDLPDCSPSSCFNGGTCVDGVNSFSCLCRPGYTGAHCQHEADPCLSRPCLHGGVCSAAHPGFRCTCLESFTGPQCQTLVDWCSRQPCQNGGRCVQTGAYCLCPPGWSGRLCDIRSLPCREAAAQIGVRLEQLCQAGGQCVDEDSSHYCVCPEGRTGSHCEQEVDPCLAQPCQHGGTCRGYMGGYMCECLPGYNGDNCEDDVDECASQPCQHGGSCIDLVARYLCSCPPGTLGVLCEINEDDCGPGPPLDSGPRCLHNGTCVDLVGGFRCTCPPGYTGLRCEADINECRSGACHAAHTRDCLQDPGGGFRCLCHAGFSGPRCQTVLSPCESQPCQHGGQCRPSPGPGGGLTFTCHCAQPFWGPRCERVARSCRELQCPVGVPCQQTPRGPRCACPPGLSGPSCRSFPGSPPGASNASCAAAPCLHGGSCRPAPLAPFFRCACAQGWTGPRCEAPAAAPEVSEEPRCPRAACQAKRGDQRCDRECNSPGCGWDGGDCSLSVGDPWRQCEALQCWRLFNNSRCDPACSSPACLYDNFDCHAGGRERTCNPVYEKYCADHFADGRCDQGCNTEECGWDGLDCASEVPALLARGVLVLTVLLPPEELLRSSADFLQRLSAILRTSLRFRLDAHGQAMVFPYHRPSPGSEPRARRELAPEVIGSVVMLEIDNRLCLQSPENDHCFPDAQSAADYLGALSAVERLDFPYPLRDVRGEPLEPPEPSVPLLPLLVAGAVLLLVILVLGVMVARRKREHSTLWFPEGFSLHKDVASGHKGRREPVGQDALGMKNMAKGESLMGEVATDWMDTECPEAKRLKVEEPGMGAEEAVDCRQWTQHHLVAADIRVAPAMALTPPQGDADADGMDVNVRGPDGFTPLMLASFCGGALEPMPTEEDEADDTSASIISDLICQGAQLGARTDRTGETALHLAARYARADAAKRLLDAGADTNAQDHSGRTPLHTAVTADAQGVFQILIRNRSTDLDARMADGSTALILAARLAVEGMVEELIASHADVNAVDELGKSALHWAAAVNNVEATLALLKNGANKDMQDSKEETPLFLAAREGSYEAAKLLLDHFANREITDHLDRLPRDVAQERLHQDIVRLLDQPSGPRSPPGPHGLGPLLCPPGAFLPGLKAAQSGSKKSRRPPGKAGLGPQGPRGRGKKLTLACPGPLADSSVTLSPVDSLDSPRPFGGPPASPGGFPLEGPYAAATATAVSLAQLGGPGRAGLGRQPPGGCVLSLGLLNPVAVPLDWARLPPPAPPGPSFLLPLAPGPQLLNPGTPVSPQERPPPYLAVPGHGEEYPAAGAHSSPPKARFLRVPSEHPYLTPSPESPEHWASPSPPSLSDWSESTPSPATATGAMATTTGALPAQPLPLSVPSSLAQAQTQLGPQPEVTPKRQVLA
Sequence of Pro-neuregulin-1, membrane-bound isoform (Homo sapiens) (Q02297 whole entry, looked up, the tested form may be a part, canonical isoform): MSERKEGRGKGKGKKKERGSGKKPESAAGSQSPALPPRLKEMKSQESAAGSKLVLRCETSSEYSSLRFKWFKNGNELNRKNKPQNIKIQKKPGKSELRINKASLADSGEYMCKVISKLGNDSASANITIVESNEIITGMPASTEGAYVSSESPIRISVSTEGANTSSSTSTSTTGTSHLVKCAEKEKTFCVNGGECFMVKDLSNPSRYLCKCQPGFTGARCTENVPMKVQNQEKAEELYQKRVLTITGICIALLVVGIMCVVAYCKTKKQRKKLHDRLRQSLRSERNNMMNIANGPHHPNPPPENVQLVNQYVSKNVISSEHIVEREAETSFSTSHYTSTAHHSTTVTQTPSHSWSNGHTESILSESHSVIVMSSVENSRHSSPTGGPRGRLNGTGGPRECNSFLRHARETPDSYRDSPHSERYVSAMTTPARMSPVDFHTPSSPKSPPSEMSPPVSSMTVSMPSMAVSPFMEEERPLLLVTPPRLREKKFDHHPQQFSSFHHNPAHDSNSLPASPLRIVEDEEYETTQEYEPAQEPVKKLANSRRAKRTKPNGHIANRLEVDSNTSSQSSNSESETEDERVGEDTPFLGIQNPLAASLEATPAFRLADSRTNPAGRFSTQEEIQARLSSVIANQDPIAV

| SMILES | composite z-score [1] | composite z-score [2] | composite z-score [3] | composite z-score [4] | composite z-score [5] | composite z-score [6] | composite z-score [7] | z-score [8] | composite z-score [9] | composite z-score [10] | composite z-score [11] | z-score [12] | z-score [13] | z-score [14] | composite z-score [15] | z-score [16] | composite z-score [17] | composite z-score [18] | composite z-score [19] | composite z-score [20] |
| --- | --- | --- | --- | --- | --- | --- | --- | --- | --- | --- | --- | --- | --- | --- | --- | --- | --- | --- | --- | --- |
| COC(=O)[C@@]1(Cc2ccc(F)cc2)[C@H]2c3cc(C(=O)N(C)C)n(CCc4ccc(O)c(OC)c4)c3C[C@H]2CN1C(=O)c1ccccc1 | 1.71 | 0.245 | 0.735 | 1.27 | 1.27 | -0.0157 | 1.03 | 0.245 (inactive) | 1.7 | 0.372 | -0.646 | 0.503 (inactive) | 0.459 (inactive) | 0.689 (inactive) | 1.01 | -0.849 (inactive) | 1.42 | 0.446 | 0.237 | 1.25 |
| CC(CO)N1C(=O)[C@@H]2[C@H]3C(=O)OCC=C[C@H]3OC23C=CCN(CCN2CCOCC2)C(=O)[C@@H]13 (stereo not given in full) | -0.979 | -0.0708 | -0.203 | -0.362 | -0.256 | -0.718 | 0.284 | 1.03 (inactive) | -0.0558 | -0.539 | 0.658 | -0.792 (inactive) | -0.968 (inactive) | -0.268 (inactive) | -0.986 | -0.909 (inactive) | -0.33 | 0.169 | 0.0282 | -0.0828 |
| CCCCCCCCCCC(O)C1C=CC2C(=O)N(C)C(=O)C2N1NC(=O)OC(C)(C)C (stereo not given) | -0.318 | -0.127 | -0.0272 | -0.293 | 0.228 | 1.03 | 0.465 | -0.218 (inactive) | 0.0478 | -0.212 | 0.76 | 0.258 (inactive) | -16.5 (active) | -1.97 (inactive) | 2.18 | -2.14 (inactive) | -0.0725 | -0.765 | 0.0249 | -0.128 |
| NC(N)=NCCCn1cc(CNC(=O)[C@@H](N)Cc2ccccc2)nn1 | 0.236 | 0.236 | 0.0263 | -0.0436 | -0.0857 | 1.28 | 1.49 | 1.28 (inactive) | 0.044 | 0.0053 | 0.605 | 0.567 (inactive) | -0.627 (inactive) | -0.933 (inactive) | 1.14 | -1.08 (inactive) | 0.0616 | 0.743 | 0.179 | 0.0221 |
| CC(C)C(=C=CC[C@H](O)c1cccc(OCCO)c1)C[C@H](O)c1cc(Cl)cc(Cl)c1O | -0.205 | -0.178 | -0.116 | 0.792 | -0.022 | 0.462 | 0.827 | 0.209 (inactive) | 0.53 | 0.0722 | 1.03 | 0.834 (inactive) | -1.06 (inactive) | -0.129 (inactive) | 2.37 | 0.236 (inactive) | -0.114 | 0.665 | 0.964 | -0.0626 |
| CC(C)C(=C=CC[C@H](O)c1ccc(OCCO)cc1)C[C@H](O)c1ccccn1 | -0.331 | -0.0844 | -0.129 | 0.679 | -0.0686 | 0.243 | 1.28 | -0.0915 (inactive) | -0.249 | -0.0618 | 1.52 | 0.758 (inactive) | -1.29 (inactive) | -0.132 (inactive) | 1.18 | 0.714 (inactive) | -0.142 | 1.28 | 0.481 | -0.146 |
| O=C(CS)NCCCCCCNC(=O)[C@H]1C[C@H]2C(=O)N[C@@H](Cc3ccccc3)C(=O)N2[C@H]1c1ccc(O)cc1 | -0.361 | 0.375 | -0.132 | 0.836 | 0.51 | 1.34 | 1.36 | 0.234 (inactive) | -0.571 | -0.928 | 1.53 | 0.407 (inactive) | 1.1 (inactive) | 1.12 (inactive) | 1.91 | -0.0352 (inactive) | -0.316 | 0.405 | 0.635 | -0.105 |
| [N-]=[N+]=NCc1ccccc1C[C@@]1(C(=O)NCc2ccccc2)N=C(c2ccc(OCCCO)cc2)O[C@@H]1c1ccccc1N=[N+]=[N-] | 0.298 | 0.421 | 0.0075 | 0.629 | 1.33 | 1.07 | 1.1 | -1.81 (inactive) | 1.27 | 0.143 | 1.18 | -1.38 (inactive) | 1.57 (inactive) | 6.91 (inactive) | 2.88 | 0.213 (inactive) | 0.198 | -0.247 | 0.412 | -0.0831 |
| COc1cc2c(cc1O)C(C)N(Cc1ccc([N+](=O)[O-])o1)CC2 (stereo not given) | 0.182 | 0.731 | -0.0138 | 1.15 | 1.3 | 1.53 | 1.08 | 0.11 (inactive) | 0.401 | 0.28 | 1.56 | -0.337 (inactive) | -3.24 (inactive) | -1.57 (inactive) | 1.74 | -0.741 (inactive) | 0.136 | 0.142 | 1.07 | 0.174 |
